According to PubChem BioAssay AID1159580 (chemical genetic matrix, 2015):
Values joined by “and” are separate entries in the source; they are usually repeats but may differ in a detail not shown here. Identical values can stand only once. Out of some 5,500 compounds screened, about 2,000 (36%) were called active. Not shown: some 18% with an inconclusive outcome. Cut-off read from the data, not from the text of the source: active = normalized growth mostly below about 0.91 (no sharp cut-off); inconclusive = no clear call, values can overlap the other calls; inactive = mostly above about 0.92. This is one part of the list.

Test: chemical genetic growth profiling, strain panel (AID 1159580);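 note: tested at 20 µM; growth read once vehicle control cultures reached saturation at 30 °C; 1 = growth at the plate median or of vehicle wells; lower values mean less growth of the strain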
Settings: S. cerevisiae deletion strains, growth OD

Measured: normalized growth

Cc1ccnc(NS(=O)(=O)c2ccc(N)cc2)n1
inactive: locus YAL013W, strain DEP1, hits give low values 1 | locus YAL021C, strain ccr4, hits give low values 0.971 | locus YAL026C, strain drs2, hits give low values 0.994 | locus YAL030W, strain snc1, hits give low values 0.999 | locus YBL061C, strain skt5, hits give low values 0.997 | locus YBR009C, strain hhf1, hits give low values 1.01 | locus YBR021W, strain FUR4, hits give low values 0.994 | locus YBR023C, strain chs3, hits give low values 0.998 | locus YBR171W, strain sec66, hits give low values 1.02 | locus YBR229C, strain ROT2, hits give low values 1 | locus YBR231C, strain swc5, hits give low values 1.01 | locus YBR279W, strain paf1, hits give low values 1.01 | locus YCL011C, strain gbp2, hits give low values 0.969 | locus YCL016C, strain dcc1, hits give low values 0.968 | locus YCL029C, strain bik1, hits give low values 1.02 | locus YCL061C, strain MRC1, hits give low values 1.01 | locus YCL069W, strain vba3, hits give low values 0.998 | locus YCR088W, strain abp1, hits give low values 1 | locus YDL005C, strain med2, hits give low values 1 | locus YDL035C, strain GPR1, hits give low values 1.01 | locus YDL040C, strain nat1, hits give low values 0.999 | locus YDL074C, strain BRE1, hits give low values 0.978 | locus YDL101C, strain DUN1, hits give low values 1.01 | locus YDL134C, strain PPH21, hits give low values 1.01 | locus YDL185W, strain tfp1, hits give low values 0.967 | locus YDL192W, strain arf1, hits give low values 1.02 | locus YDR001C, strain nth1, hits give low values 0.999 | locus YDR069C, strain doa4, hits give low values 1.02 | locus YDR101C, strain arx1, hits give low values 1.01 | locus YDR137W, strain rgp1, hits give low values 1.03 | locus YDR150W, strain NUM1, hits give low values 1 | locus YDR159W, strain sac3, hits give low values 0.968 | locus YDR162C, strain NBP2, hits give low values 1 | locus YDR195W, strain ref2 1 | locus YDR297W, strain sur2, hits give low values 1.01 | locus YDR318W, strain mcm21, hits give low values 1.02 | locus YDR334W, strain swr1, hits give low values 0.995 | locus YDR335W, strain msn5, hits give low values 0.986 | locus YDR388W, hits give low values 1.01 | locus YDR392W, strain spt3, hits give low values 0.887 | locus YDR502C, strain sam2, hits give low values 1.01 | locus YEL003W, strain gim4, hits give low values 1.02 | locus YEL037C, strain rad23, hits give low values 1.01 | locus YEL061C, strain CIN8 (second series), hits give low values 1 | locus YEL061C, strain CIN8, hits give low values 1 | locus YER015W, strain faa2, hits give low values 0.992 | locus YER016W, strain bim1, hits give low values 1.01 | locus YER110C, hits give low values 1.02 | locus YER111C, strain swi4, hits give low values 0.998 | locus YER155C, strain BEM2 (second series), hits give low values 1.02 | locus YER155C, strain BEM2, hits give low values 1 | locus YER167W, strain BCK2, hits give low values 1.01 | locus YFR010W, strain ubp6, hits give low values 1.02 | locus YGL078C, strain dbp3, hits give low values 1.01 | locus YGL086W, strain mad1, hits give low values 1.01 | locus YGL167C, strain pmr1, hits give low values 0.992 | locus YGL173C, strain kem1, hits give low values 1.02 | locus YGL227W, strain vid30, hits give low values 0.999 | locus YGL240W, strain doc1, hits give low values 1.03 | locus YGL248W, strain PDE1, hits give low values 0.998 | locus YGL253W, strain hxk2, hits give low values 0.996 | locus YGR078C, strain PAC10, hits give low values 0.971 | locus YGR135W, strain pre9, hits give low values 1.01 | locus YGR229C, strain SMI1, hits give low values 0.97 | locus YGR252W, strain gcn5, hits give low values 0.984 | locus YHR013C, strain ard1, hits give low values 0.987 | locus YHR027C, strain rpn1, hits give low values 0.999 | locus YHR030C, strain SLT2, hits give low values 1 and 0.973 | locus YHR079C, strain IRE1 (second series), hits give low values 1.01 | locus YHR079C, strain IRE1, hits give low values 0.973 | locus YHR094C, strain hxt1, hits give low values 1.01 | locus YHR129C, strain ARP1, hits give low values 1.01 | locus YHR142W, strain chs7, hits give low values 1 | locus YHR200W, strain rpn10, hits give low values 1.01 | locus YIL066C, strain RNR3, hits give low values 1.01 | locus YIL073C, strain SPO22, hits give low values 1.02 | locus YIL125W, strain kgd1, hits give low values 1 | locus YIR030C, strain dcg1, hits give low values 1.02 | locus YJL092W, strain hpr5, hits give low values 1 | locus YJL095W, strain BCK1 (second series), hits give low values 1 | locus YJL095W, strain BCK1, hits give low values 1.01 and 0.972 | locus YJL115W, strain asf1, hits give low values 0.992 | locus YJL129C, strain trk1, hits give low values 0.996 | locus YJL134W, strain LCB3, hits give low values 1 | locus YJL154C, strain vps35, hits give low values 1.01 | locus YJL164C, strain tpk1, hits give low values 0.968 | locus YJL166W, strain qcr8, hits give low values 1.02 | locus YJL168C, strain set2, hits give low values 1.01 | locus YJL187C, strain SWE1 (second series), hits give low values 1.01 | locus YJR043C, strain POL32, hits give low values 1.01 | locus YJR066W, strain TOR1, hits give low values 0.937
